For orientation: inhibition means the relative decrease from the control value, in per cent.

SMILES strings stand for the structures. Active and inactive are the calls of the source.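 How the source made its calls, unless noted: active means inhibition above 20% together with a positive visual image hit; inconclusive means visual image hit but inhibition not above 20%; inactive means no visual image hit.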

A short description of test [1]: inhibitors of TNFa-induced NFkB p65 translocation, primary screen, imaging, HUVEC, MLSMR starter and 10KST1 sets (AID 438).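 Further: compound added about 3h40 before a 20 min TNFalpha stimulation.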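 On inhibition: signal is the nuclear over cytoplasmic p65 intensity ratio per well.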 The following applies: HUVEC TNFa-induced p65 nuclear translocation; cell count: measured here: nuclei count (cytotoxicity indicator), at 2.08 µM; inhibition: at 2 µM, stronger effect = higher value, 0% TNFa-plus-vehicle, 100% no-TNFa wells.
Test [2] can be described thus: reduction of polyQ htt aggregates in cells – imaging, exon1htt(103Q)mCFP cells, high-content imaging, primary screen (AID 483;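 active means visual image review flags a hit and inhibition of aggregation exceeds 20%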;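 further: compound exposure lasted 3 days before fixation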;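 on nuclei count: percent of the per-plate median nuclei count of sample wells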). The following applies: exon1htt(103Q)mCFP cell line, aggregate imaging, at 2 µM; inhibition of aggregation: stronger effect = higher value; nuclei count: measured here: cell count, toxicity.
Test [3] can be described thus: endothelial E-selectin expression blockers – imaging, HUVEC, immunofluorescence, MLSMR starter and 10KST1 sets, primary screen (AID 487;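 active means visually confirmed hit in the image check and inhibition above 20%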;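 on inhibition: signal is fraction of cell area covered by stained E-selectin grains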;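 on nuclei count: 100% = median nuclei count of all wells on the same plate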). The following applies: HUVEC TNFalpha-induced E-selectin immunofluorescence imaging, at 2 µM; inhibition: stronger effect = higher value; nuclei count: measured here: cell number, toxicity.
Test [4] concerns the target Voltage-gated potassium channel subunit beta-2 (Rattus norvegicus) (UniProt P62483). Put plainly: inhibitors of rat Kvbeta2 reductase activity – biochemical, NADPH fluorescence, primary screen (AID 622;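 active means fluorescence slope higher than the sample average by over 3 SD, cut at about -0.22 in these data, passing the limit was not always enough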;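 further: slope of raw intensity against log time taken from 70 to 1610 s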). The following applies: recombinant KvBeta, 4-cyanobenzaldehyde reduction, at 10 µM, stronger effect = higher value.
Test [5] shares this target. Put plainly: enhancers of rat Kvbeta2 NADPH turnover – biochemical, NADPH fluorescence, primary screen (AID 623;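 active means NADPH fluorescence slope more negative than the mean of all samples by about 3 SD, 99.7% confidence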;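 further: fluorescence intensity change per second fitted from 20 to 320 s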). The following applies: Recombinant KvBeta, NADPH fluorescence decrease slope, 10 min; at 10 µM; stronger effect = lower value.
Test [6] concerns the target Alpha-2C adrenergic receptor (Homo sapiens) (UniProt P18825). Put plainly: compounds altering alpha2C-coupled GIRK flux – cell-based, HEK293 alpha2C/GIRK1/2, thallium flux, primary screen (AID 624;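 active means fluorescence slope after compound addition differing from the mean of all screened samples at 99.7% confidence, in either direction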;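 further: slope of fluorescence ratio to pre-addition baseline per second over 15 to 24 s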). The following applies: thallium flux BTC fluorescence, at 10 µM, actives lie on both sides.
Test [7] is described as follows: blockers of RIG-like receptor reporter activation – cell-based, Sendai virus stimulus, luciferase, 10K MLSCN set, TLR/RLR signaling modifier project, primary screen (AID 602276;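 active means inhibition at or above 50% at 10 µM; inactive means inhibition below 50%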;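 further: firefly luciferase from ISG56 promoter only with Renilla not read in this screen; 0% = Sendai virus plus DMSO and 100% = medium plus DMSO without virus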). The following applies: HEK293 RL24 IRF3 luciferase reporter, at 10 µM, stronger effect = higher value.
Test [8] in a line: TLR3 IRF3 reporter activation blockers – cell-based, poly I:C stimulus, luciferase, 10K MLSCN set, primary screen (AID 602277;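 active means inhibition of the reporter signal at or above 50%; inactive means inhibition below 50%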). The following applies: HEK293-TLR3 RL24 IRF3 luciferase reporter, at 10 µM, stronger effect = higher value. (In general: Reporter assays use an easily measured gene product as a stand-in for the process of interest.)

Alpha-2C adrenergic receptor (Homo sapiens), sequence (P18825 whole entry, looked up): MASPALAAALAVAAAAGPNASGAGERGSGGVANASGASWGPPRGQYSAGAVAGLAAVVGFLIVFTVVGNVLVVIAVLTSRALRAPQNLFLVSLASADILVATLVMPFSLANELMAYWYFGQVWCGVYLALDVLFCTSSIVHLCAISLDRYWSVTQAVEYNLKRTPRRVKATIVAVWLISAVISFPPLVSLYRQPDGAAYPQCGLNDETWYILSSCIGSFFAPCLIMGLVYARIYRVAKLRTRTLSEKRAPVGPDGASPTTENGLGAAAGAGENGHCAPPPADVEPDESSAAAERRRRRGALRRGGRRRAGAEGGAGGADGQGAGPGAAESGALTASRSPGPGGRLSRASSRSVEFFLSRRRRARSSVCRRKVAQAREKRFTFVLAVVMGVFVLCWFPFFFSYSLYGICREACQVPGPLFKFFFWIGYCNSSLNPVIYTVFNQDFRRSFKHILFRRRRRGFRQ
Voltage-gated potassium channel subunit beta-2 (Rattus norvegicus), sequence (P62483 whole entry, looked up): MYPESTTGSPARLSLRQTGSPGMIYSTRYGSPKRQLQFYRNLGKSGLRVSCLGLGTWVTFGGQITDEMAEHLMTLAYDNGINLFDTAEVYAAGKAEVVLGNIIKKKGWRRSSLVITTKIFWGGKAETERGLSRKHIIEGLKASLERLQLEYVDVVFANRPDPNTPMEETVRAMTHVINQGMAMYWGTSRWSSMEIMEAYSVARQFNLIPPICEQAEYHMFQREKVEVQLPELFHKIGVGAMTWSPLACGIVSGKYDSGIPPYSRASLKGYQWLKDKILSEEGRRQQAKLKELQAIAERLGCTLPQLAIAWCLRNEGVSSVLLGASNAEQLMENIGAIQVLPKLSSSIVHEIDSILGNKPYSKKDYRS

Turning to `N#CC1=C(N)S[C@H](C(=O)C23CC4CC(CC(C4)C2)C3)[C@H]1c1ccncc1`, the cell count in test [1] came to 297. Also, the inhibition is 2.4% (inactive) in test [1], -10.8% (inactive) in test [3], 11.9% (inactive) in test [7] and 23.4% (inactive) in test [8]. In addition, in test [2], the inhibition of aggregation is -16.4% (inactive). The nuclei count in test [2] amounted to 105%; in test [3] it was 111%. Further, in test [4], the fluorescence slope was -0.482 (inactive). Besides, the NADPH fluorescence slope in test [5] was -1.6e-05 (inactive). In addition, the slope in test [6] is 0.0041 (inactive).
As for `CC1CCC(NC(=O)Cn2ncc3ccccc32)CC1` (centres undefined), in test [1], the cell count was determined as 728. The inhibition in test [1] is -3.7% (inactive); in test [3], -59.2% (inactive); in test [7], -43.1% (inactive); in test [8] it was -111% (inactive). Further, the inhibition of aggregation in test [2] was -13.1% (inactive). The figures for the nuclei count in test [2] and in test [3] were 118% and 106%, respectively. In addition, in test [4], the fluorescence slope is -0.577 (inactive). For the same molecule, the NADPH fluorescence slope in test [5] is -4.8e-05 (inactive). Moreover, the slope in test [6] was 0.00746 (inactive).
`Cc1cc(C(F)(F)F)nc(NCc2cccnc2)n1`: the cell count in test [1] was determined as 597. In addition, the inhibition in test [1] is -31.3% (inactive); in test [3], -79.3% (inactive); in test [7], -7.81% (inactive); in test [8], -18.3% (inactive). The inhibition of aggregation in test [2] was -19.1% (inactive). The results for the nuclei count in test [2] and in test [3] were 97.7% and 120%, respectively. For the same molecule, the fluorescence slope in test [4] was -0.529 (inactive). Moreover, the NADPH fluorescence slope in test [5] was 1.9e-05 (inactive). The slope in test [6] is 0.00686 (inactive).
As for `Cn1cc(Cl)c(C(=O)NC2CCCC2)n1`, the cell count in test [1] came to 452. For the same molecule, the inhibition in test [1] is -8.5% (inactive); in test [3], -25.2% (inactive); in test [7], -2.09% (inactive); in test [8] it was 4.05% (inactive). The inhibition of aggregation in test [2] is 26.8% (inactive). Further, the nuclei count stood at 64.4% in test [2] and 104% in test [3]. Also, the fluorescence slope in test [4] was -0.594 (inactive). Besides, the NADPH fluorescence slope in test [5] is -3.1e-05 (inactive). In test [6], the slope was 0.00694 (inactive).
Regarding `O=C(CSc1nnc(Cc2cccs2)n1Cc1ccco1)Nc1cccc(Cl)c1`, in test [1], the cell count was found to be 677. The inhibition in test [1] is -3.5% (inactive); in test [3] it was -30.1% (inactive); in test [7], 13.6% (inactive); in test [8], 31.6% (inactive). Besides, the inhibition of aggregation in test [2] is -13.8% (inactive). The nuclei count in test [2] came to 108%; in test [3] it was 116%. The fluorescence slope in test [4] is -0.397 (inactive). Further, the NADPH fluorescence slope in test [5] is 1.1e-05 (inactive). Further, the slope in test [6] was 0.0045 (inactive).
Turning to `Cc1[nH]c2ccccc2c(=O)c1CN1CCCCC1`, in test [1], the cell count worked out at 400. Besides, the inhibition in test [1] is 2.1% (inactive); in test [3], -47.3% (inactive); in test [7], 6.83% (inactive); in test [8] it was 36.8% (inactive). In test [2], the inhibition of aggregation was -1.5% (inactive). Further, the nuclei count in test [2] turned out to be 111%; in test [3] it was 119%. Moreover, the fluorescence slope in test [4] was -0.453 (inactive). Besides, the NADPH fluorescence slope in test [5] was -5.7e-05 (inactive). In test [6], the slope was 0.00287 (inactive).
Regarding `CCOc1ccc(-c2nc(N)ncc2-c2ccccc2)c(O)c1`, in test [1], the cell count is 399. Further, the inhibition in test [1] was 2% (inactive); in test [3], -32.6% (inactive); in test [7] it was -1.82% (inactive); in test [8] it was -1.28% (inactive). Besides, the inhibition of aggregation in test [2] is -4.3% (inactive). Besides, the nuclei count stood at 114% in test [2] and 67.7% in test [3]. Further, the fluorescence slope in test [4] is -0.581 (inactive). In addition, in test [5], the NADPH fluorescence slope was -3.6e-05 (inactive). The slope in test [6] was 0.00545 (inactive).
In the case of `COc1ccccc1N(CN1CCCC1=O)C(=O)c1c(F)cccc1Cl`, the cell count in test [1] worked out at 370. Also, the inhibition is -0.3% (inactive) in test [1], -15.4% (inactive) in test [3], 12.3% (inactive) in test [7] and 4.03% (inactive) in test [8]. The inhibition of aggregation in test [2] is 9.3% (inactive). Also, the nuclei count is 84.8% in test [2] and 91.8% in test [3]. In addition, the fluorescence slope in test [4] is -0.477 (inactive). Besides, in test [5], the NADPH fluorescence slope is -3.8e-05 (inactive). Besides, in test [6], the slope is 0.0058 (inactive).
As for `CCc1nc2scc(-c3ccccc3)c2c(=O)n1N`, the cell count in test [1] came out at 414. Besides, the inhibition in test [1] was 10.9% (inactive); in test [3], -361% (inactive); in test [7], -8.38% (inactive); in test [8], -30.6% (inactive). In addition, in test [2], the inhibition of aggregation was 0% (inactive). Besides, the nuclei count turned out to be 98.5% in test [2] and 142% in test [3]. In addition, in test [4], the fluorescence slope is -0.437 (inactive). In addition, the NADPH fluorescence slope in test [5] was 6.4e-05 (inactive). Further, the slope in test [6] is 0.00592 (inactive).
As to `CN(C)c1oc(-c2ccccc2Cl)nc1C#N`, the cell count in test [1] was determined as 302. Further, the inhibition is 4.3% (inactive) in test [1], 6% (inactive) in test [3], 6.71% (inactive) in test [7] and -0.158% (inactive) in test [8]. The inhibition of aggregation in test [2] is -4.3% (inactive). For the same molecule, the results for the nuclei count in test [2] and in test [3] were 90.7% and 109%, respectively. Besides, in test [4], the fluorescence slope was -0.433 (inactive). Also, the NADPH fluorescence slope in test [5] is -0.000102 (inactive). The slope in test [6] is 0.00458 (inactive).
`COc1cccc(C2CC(=O)Nc3cc4c(cc32)OCCO4)c1OC(C)C` (centres undefined): the cell count in test [1] was 556. Moreover, the inhibition was 1.9% (inactive) in test [1], -18.7% (inactive) in test [3], 9.49% (inactive) in test [7] and 17.8% (inactive) in test [8]. Also, the inhibition of aggregation in test [2] is 7.2% (inactive). In addition, the nuclei count stood at 119% in test [2] and 104% in test [3]. The fluorescence slope in test [4] is -0.497 (inactive). Further, the NADPH fluorescence slope in test [5] was -6e-05 (inactive). Moreover, in test [6], the slope is 0.00619 (inactive).
Consider `COc1ccc(Cl)cc1S(=O)(=O)N1CCN(c2ccc(F)cc2)CC1`, for which, in test [1], the cell count is 657. The inhibition in test [1] was -1.1% (inactive); in test [3], 36.7% (inactive); in test [7], 46.4% (inactive); in test [8], 0.0275% (inactive). The inhibition of aggregation in test [2] was -29.1% (inactive). Besides, the nuclei count in test [2] was determined as 101%; in test [3], 137%. The fluorescence slope in test [4] was -0.319 (inactive). In addition, the NADPH fluorescence slope in test [5] was -1.3e-05 (inactive). Further, the slope in test [6] is 0.00495 (inactive).
Regarding `CCN(CC)C(=O)c1ccc(CS(=O)(=O)c2ccc(OC)cc2)o1`, the cell count in test [1] is 560. For the same molecule, the inhibition in test [1] is -2% (inactive); in test [3], -67.7% (inactive); in test [7] it was -17.1% (inactive); in test [8] it was -10.1% (inactive). The inhibition of aggregation in test [2] is 1.4% (inactive). The nuclei count in test [2] is 102%; in test [3], 125%. The fluorescence slope in test [4] was -0.599 (inactive). In test [5], the NADPH fluorescence slope was -3e-05 (inactive). Further, the slope in test [6] was 0.00698 (inactive).
For `O=C1c2ccccc2NC2CCCCCN12` (centres undefined), the cell count in test [1] came to 445. In addition, the inhibition in test [1] was -2.1% (inactive); in test [3], 13.9% (inactive); in test [7] it was -2.99% (inactive); in test [8], 4.91% (inactive). The inhibition of aggregation in test [2] was -11% (inactive). Also, the nuclei count in test [2] is 108%; in test [3], 110%. Moreover, the fluorescence slope in test [4] was -0.417 (inactive). Besides, the NADPH fluorescence slope in test [5] is 2.2e-05 (inactive). Also, the slope in test [6] was 0.0068 (inactive).

The values are drawn from PubChem BioAssay.
